# Unmarked numbers belong to inactive results. Active and inactive are the calls of the source.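 How the source made its calls: active means inhibition above the hit cutoff set in the earlier primary screen (cut at about 27% in these data); inactive means the rest.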
# Molecular target: Protein phosphatase methylesterase 1 (Homo sapiens) (UniProt Q9Y570)
# Test: human PME-1 methylesterase inhibition confirmation – biochemical, fluorescence polarization, FP-Rh probe, triplicate (AID 2171);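 further: 0% = enzyme with DMSO and 100% = wells lacking PME-1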
# Conditions: recombinant PME-1, FP-Rh probe fluorescence polarization; at 5.9 µM; active compounds read high
# Sequence of Protein phosphatase methylesterase 1 (Homo sapiens) (Q9Y570 whole entry, looked up): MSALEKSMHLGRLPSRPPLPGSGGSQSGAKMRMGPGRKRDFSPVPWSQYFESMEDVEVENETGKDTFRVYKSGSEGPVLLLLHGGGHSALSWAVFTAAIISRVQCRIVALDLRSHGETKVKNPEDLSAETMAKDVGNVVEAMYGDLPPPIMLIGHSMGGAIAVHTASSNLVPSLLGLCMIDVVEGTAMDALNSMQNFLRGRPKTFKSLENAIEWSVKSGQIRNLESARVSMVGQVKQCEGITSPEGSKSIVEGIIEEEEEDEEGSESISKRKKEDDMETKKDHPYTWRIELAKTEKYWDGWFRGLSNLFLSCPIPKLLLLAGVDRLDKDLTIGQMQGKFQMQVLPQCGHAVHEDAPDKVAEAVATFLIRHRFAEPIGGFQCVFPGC
row,Structure (SMILES),inhibition
1,O=C(O)c1ccccc1-c1ccccc1C(=O)Nc1ccc(-c2nc3cc(Cl)ccc3o2)cc1,22.2%
2,CCc1cccc2c(C(=O)COC(=O)c3ccc([N+](=O)[O-])s3)c[nH]c12,24.6%
3,CNS(=O)(=O)c1cc(C(=O)OCC(=O)NC2CCCc3ccccc32)ccc1Cl (stereo not given),24.4%
4,Fc1cccc2sc(Nc3nnc(-c4ccccc4)o3)nc12,33% (active)
5,CCc1ccc(S(=O)(=O)/N=C2/C=C(Sc3ncn[nH]3)C(=O)c3ccccc32)cc1,52.9% (active)
6,N#CCC(=O)c1ccccc1Oc1ccc(Cl)cc1,13.4%
7,Oc1cccc(Nc2nc(O)c(/C=C3\C=Nc4ccccc43)s2)c1,-7.79%
8,COc1ccc(-c2cc(-c3cc(OC)ccc3O)[nH]n2)cc1,71% (active)
9,O=C1/C(=C/Nc2ccc3c(c2)OCO3)CCc2ccccc21,19.5%
10,Cc1c(O)ccc(/C=N/Nc2nc(-c3cccnc3)nc3ccccc23)c1O,48.8% (active)
11,CN1C(=O)NC(c2ccccc2[N+](=O)[O-])C2=C1CCCC2=O (stereo not given),51.5% (active)
12,Cn1nc(-c2ccc(Cl)cc2)nc2c(=O)n(C)c(=O)nc1-2,44.8% (active)
13,Cc1ccccc1OCC(=O)NC(=S)Nc1cccc2cc(O)ccc12,20.7%
14,COc1cccc(CNC(=O)CCCc2cn(C)c3ccccc23)c1,6.78%
15,O=C1Nc2ccccc2/C1=N\N=C\C1=C(N2CCOCC2)C(=C\c2ccccc2)/CC1,24%
16,O=C(Nc1ccc2[nH]c(=S)sc2c1)Nc1ccccc1F,67.4% (active)
17,COc1ccc(-c2oc(NC(=O)CCl)c(C#N)c2-c2ccc(OC)cc2)cc1,22.7%
18,O=[N+]([O-])c1ccc(N/N=C/c2ccccc2O)cc1,10.8%

row,Structure (SMILES),inhibition
1,COc1ccc2nc(-n3c(O)c(C4=c5ccccc5=NC4=O)[nH]c3=S)sc2c1,45.8% (active)
2,N#C/C(=C/c1ccc(O)c(O)c1)c1nc2ccccc2[nH]1,-30.6%
3,COc1ccc(/C=c2\s/c(=C/C(=O)c3ccc(C)cc3)[nH]c2=O)c(OC)c1,18.9%
4,O=C1[C@@H]2Cc3c([nH]c4ccccc34)C(c3ccccc3)N2C(=O)CN1C1CC1 (stereo not given in full),5.42%
5,CCCn1c(CCC(=O)Nc2ccccc2Cc2ccccc2)nc2cc(S(=O)(=O)N3CCOCC3)ccc21,45.4% (active)
6,S=C(Nc1ccc(N2CCOCC2)cc1)Nc1ccc2nc(-c3ccco3)c(-c3ccco3)nc2c1,24.7%
7,CCCSc1nnc(NC(=O)c2sc3nc(-c4cccs4)ccc3c2N)s1,37.4% (active)
8,CCN(CC)S(=O)(=O)c1ccc(C)c(NC(=O)COC(=O)c2ccc(C)c(S(=O)(=O)N3CCOCC3)c2)c1,49.7% (active)
9,COc1cc2c(cc1NC(=O)Nc1cccc(C)c1)oc1ccccc12,12.2%
10,COc1cc2c(cc1NC(=O)c1cccnc1)oc1ccccc12,25.8%
11,CC(=O)Nc1ccc(Nc2nc(C)c([N+](=O)[O-])c(Nc3ccccc3)n2)cc1,19.7%
12,O=c1[nH]n2c(=O)c3c([nH]c2c1N=Nc1cccc(C(F)(F)F)c1)CCCC3,60.6% (active)
13,COC(=O)c1cccc(C#CC(NP(=O)(c2ccccc2)c2ccccc2)c2ccccc2)c1 (stereo not given),35.1% (active)
14,Cc1ccccc1NC1=C/C(=N\S(=O)(=O)c2cccs2)c2ccccc2C1=O,38.4% (active)
15,CCN(CC)c1nc2c3c(nc4c(c3c1C#N)CC(=O)N4c1ccc(Cl)cc1)NC(C)=N2,9.8%
16,COc1cccc(-c2nnc(Nc3nc4c(F)cccc4s3)o2)c1,46.2% (active)
17,COC(=O)c1ccc(NC(=O)Nc2ccc(OC)cc2)cc1,23.2%

# From PubChem BioAssay
